Test results published in PubChem BioAssay (EPA / NIEHS).
Inconclusive results are not listed. Calls of active or inactive are those of the source. The calls were made as follows, unless noted: active = hit-call score of the fitted dose curve at least 0.9, where 1 is the maximum; inconclusive = response in the unintended direction; inactive = score below 0.9.

Assays:
[1] = target: Nucleoli Translocation, AR (gene 367) (UniProt P10275); experiment: UPITT_HCI_U2OS_AR_TIF2_Nucleoli_Antagonist: University of Pittsburgh U2OS Androgen Receptor-Transcriptional Intermediary Factor 2 (AR-TIF2) Antagonism High Content Imaging Assay for Nucleoli Translocation (AID 2283997)
Sequence of Nucleoli Translocation, AR (gene 367) (P10275 whole entry, looked up, the tested form may be a part): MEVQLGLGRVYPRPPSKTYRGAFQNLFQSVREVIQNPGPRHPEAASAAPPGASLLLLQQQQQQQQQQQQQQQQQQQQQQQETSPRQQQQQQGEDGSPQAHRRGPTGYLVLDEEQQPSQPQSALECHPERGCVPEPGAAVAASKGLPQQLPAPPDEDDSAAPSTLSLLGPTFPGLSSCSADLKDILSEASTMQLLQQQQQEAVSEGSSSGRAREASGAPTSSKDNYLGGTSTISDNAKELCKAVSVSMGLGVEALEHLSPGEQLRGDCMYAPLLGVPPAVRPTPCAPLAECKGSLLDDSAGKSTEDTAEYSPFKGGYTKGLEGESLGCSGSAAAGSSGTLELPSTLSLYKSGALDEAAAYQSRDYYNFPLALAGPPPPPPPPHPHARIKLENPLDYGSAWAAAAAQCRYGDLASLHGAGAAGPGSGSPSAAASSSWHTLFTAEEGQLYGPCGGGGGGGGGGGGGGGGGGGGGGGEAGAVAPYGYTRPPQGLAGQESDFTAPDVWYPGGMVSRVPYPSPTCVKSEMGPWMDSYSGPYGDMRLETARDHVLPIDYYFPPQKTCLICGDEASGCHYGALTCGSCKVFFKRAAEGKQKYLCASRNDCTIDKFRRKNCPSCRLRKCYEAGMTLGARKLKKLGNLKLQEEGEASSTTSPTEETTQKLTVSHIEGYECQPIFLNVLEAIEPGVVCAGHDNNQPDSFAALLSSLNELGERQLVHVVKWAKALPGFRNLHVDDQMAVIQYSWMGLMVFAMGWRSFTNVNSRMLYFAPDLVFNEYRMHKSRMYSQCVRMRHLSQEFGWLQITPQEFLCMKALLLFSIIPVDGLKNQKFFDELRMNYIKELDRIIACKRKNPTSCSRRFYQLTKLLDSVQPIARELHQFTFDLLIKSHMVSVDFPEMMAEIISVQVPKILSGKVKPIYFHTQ
How it was run: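 Antagonism is read as loss of nucleolar AR-RFP signal relative to DHT, imaged in U2OS cells also carrying GFP-TIF2. Compounds screened at 20 uM final, 0.2% DMSO; primary actives retested in triplicate.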

[2] = target: Nucleoli Translocation, AR (gene 367) (UniProt P10275); experiment: UPITT_HCI_U2OS_AR_TIF2_Nucleoli_Agonist: University of Pittsburgh U2OS Androgen Receptor-Transcriptional Intermediary Factor 2 (AR-TIF2) Agonism High Content Imaging Assay for Nucleoli Translocation (AID 2283998)
How it was run: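 High-content images quantify nucleolar accumulation of RFP-fused AR in cells also expressing GFP-TIF2; the endpoint is fitted as signal gain versus DMSO controls across final concentrations of 0.195 to 50 uM.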

[3] = target: Thyroid hormone receptor alpha (Rattus norvegicus) + Thyroid hormone receptor beta (Rattus norvegicus) (UniProt P18113+P63059); experiment: TOX21_TR_LUC_GH3_Agonist_Followup: Tox21 GH3 Thyroid Hormone Receptor Agonism Luciferase Follow-Up Assay (AID 2283939)
Sequence of Thyroid hormone receptor alpha (Rattus norvegicus) + Thyroid hormone receptor beta (Rattus norvegicus) (P63059 whole entry, looked up): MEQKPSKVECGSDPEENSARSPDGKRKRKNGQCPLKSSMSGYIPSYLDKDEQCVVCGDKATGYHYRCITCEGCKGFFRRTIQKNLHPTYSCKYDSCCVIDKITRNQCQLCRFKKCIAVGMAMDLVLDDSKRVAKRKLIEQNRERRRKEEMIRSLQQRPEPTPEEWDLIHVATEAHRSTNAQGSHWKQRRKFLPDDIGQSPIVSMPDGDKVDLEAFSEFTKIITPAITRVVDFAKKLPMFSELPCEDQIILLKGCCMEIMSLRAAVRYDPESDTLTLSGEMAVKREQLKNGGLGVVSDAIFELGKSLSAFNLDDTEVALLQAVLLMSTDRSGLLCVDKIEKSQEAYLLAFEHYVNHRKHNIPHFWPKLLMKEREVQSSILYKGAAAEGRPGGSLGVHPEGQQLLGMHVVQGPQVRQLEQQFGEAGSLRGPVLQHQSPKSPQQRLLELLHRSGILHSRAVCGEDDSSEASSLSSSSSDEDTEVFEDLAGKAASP
Sequence of Thyroid hormone receptor alpha (Rattus norvegicus) + Thyroid hormone receptor beta (Rattus norvegicus) (P18113 whole entry, looked up): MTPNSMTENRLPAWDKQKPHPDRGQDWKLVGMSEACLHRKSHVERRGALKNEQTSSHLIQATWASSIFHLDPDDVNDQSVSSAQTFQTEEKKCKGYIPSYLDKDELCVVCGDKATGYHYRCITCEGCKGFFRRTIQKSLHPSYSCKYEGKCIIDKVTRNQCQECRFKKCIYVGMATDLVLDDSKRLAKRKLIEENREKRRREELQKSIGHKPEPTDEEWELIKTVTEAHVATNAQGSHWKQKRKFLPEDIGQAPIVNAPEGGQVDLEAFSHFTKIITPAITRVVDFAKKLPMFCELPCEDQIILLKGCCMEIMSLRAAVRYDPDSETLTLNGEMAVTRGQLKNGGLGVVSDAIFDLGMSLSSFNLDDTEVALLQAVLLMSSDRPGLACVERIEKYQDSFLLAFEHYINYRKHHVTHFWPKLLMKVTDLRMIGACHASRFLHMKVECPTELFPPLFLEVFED
How it was run: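 Agonist-mode confirmatory run: 15 concentrations (5 nM to 92 uM final) on GH3 rat pituitary cells, 24 h at 37C/5% CO2, T3 as positive control. Luminescence read with ONE-Glo after 30 min.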

[4] = target: THRA (gene 7067) (UniProt P10827); experiment: TOX21_TRA_COA_Agonist_Followup_ratio: Tox21 Thyroid Hormone Receptor alpha Agonism through Coactivator Recruitment Follow-Up Assay, Ratio (AID 2283948; active = hit-call score of the fitted dose curve at least 0.9, where 1 is the maximum; inactive = score below 0.9)
Sequence of THRA (gene 7067) (P10827 whole entry, looked up, the tested form may be a part): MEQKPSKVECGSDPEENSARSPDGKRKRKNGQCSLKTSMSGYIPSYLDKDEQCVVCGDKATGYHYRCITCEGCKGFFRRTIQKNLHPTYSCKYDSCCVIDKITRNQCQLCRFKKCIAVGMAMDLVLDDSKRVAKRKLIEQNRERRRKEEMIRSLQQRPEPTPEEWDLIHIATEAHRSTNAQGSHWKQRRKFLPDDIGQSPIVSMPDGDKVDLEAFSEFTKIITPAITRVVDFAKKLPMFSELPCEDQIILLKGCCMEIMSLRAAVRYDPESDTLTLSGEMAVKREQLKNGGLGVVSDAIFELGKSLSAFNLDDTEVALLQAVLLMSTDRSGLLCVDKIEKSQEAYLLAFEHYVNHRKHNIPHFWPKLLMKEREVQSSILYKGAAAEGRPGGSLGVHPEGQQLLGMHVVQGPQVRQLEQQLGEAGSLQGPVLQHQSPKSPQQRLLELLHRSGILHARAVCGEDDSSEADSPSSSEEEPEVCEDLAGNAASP
How it was run: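 Agonist-mode biochemical TR-FRET with TRα LBD and SRC-2 coactivator peptide; activity expressed as percent of T3 response over DMSO baseline.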

[5] = target: THRB (gene 7068) (UniProt P10828); experiment: TOX21_TRB_COA_Agonist_Followup_ratio: Tox21 Thyroid Hormone Receptor beta Agonism through Coactivator Recruitment Follow-Up Assay, Ratio (AID 2283963; active = hit-call score of the fitted dose curve at least 0.9, where 1 is the maximum; inactive = score below 0.9)
Sequence of THRB (gene 7068) (P10828 whole entry, looked up, the tested form may be a part): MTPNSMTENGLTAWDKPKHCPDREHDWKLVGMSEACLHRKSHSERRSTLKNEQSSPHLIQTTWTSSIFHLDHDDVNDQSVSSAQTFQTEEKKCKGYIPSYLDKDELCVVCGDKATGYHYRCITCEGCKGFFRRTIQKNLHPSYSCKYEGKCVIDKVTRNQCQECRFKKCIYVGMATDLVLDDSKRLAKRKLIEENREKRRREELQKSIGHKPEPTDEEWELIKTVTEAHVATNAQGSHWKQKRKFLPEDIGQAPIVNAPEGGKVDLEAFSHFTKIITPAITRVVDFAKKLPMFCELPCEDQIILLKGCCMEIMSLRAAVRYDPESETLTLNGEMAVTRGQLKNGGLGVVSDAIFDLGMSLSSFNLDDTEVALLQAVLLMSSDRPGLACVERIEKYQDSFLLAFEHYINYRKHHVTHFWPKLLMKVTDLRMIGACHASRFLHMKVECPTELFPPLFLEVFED
How it was run: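 GST-TRb LBD 5.0 nM + 0.10% BSA + cpd; add fluorescein-SRC-2 200 nM / Tb anti-GST Ab 2 nM; TR-FRET ex 340, em 520:495; norm DMSO 0%, T3 100%.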

[6] = target: Retinoic acid receptor RXR-alpha (Homo sapiens) (UniProt P19793); experiment: TOX21_TR_RXR_BLA_Agonist_Followup_ratio: Tox21 Thyroid Hormone Receptor beta Retinoid X Receptor alpha (RXRa) Agonism Beta-lactamase (BLA) Follow-Up Assay, Ratio (AID 2283968)
Sequence of Retinoic acid receptor RXR-alpha (Homo sapiens) (P19793 whole entry, looked up): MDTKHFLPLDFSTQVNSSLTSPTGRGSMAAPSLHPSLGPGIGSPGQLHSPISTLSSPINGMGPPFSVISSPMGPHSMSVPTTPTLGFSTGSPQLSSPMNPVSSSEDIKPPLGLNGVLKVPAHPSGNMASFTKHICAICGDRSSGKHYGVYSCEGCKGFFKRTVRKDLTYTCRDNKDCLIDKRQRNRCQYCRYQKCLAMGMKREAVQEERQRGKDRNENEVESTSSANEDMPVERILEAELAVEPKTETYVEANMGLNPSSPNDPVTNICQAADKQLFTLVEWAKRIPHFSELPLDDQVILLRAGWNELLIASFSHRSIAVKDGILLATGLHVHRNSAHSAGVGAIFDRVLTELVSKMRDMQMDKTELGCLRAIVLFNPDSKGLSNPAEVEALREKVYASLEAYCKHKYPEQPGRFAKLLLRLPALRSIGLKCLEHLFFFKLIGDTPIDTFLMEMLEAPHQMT
How it was run: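 Read-out: blue/green (460:530 nm) FRET ratio from cleaved vs uncleaved CCF4 substrate, fitted for gain of signal relative to DMSO. Cells: HEK293T with RXRa-UAS-bla reporter; 16 h compound exposure, 11 concentrations, triplicate.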

[7] = TOX21_TR_RXR_BLA_Agonist_Followup_viability: Viability Assessment in the Tox21 Thyroid Hormone Receptor beta Retinoid X Receptor alpha (RXRa) Agonism Beta-lactamase (BLA) Follow-Up Assay (AID 2283970)
How it was run: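 CellTiter-Glo ATP quantitation as viability read-out in RXRa-bla HEK293T cells (2,500/well, charcoal-stripped 2% FBS medium), 16h compound incubation at 37C. Loss of signal versus DMSO taken as cytotoxicity, analyzed by bidirectional curve fitting.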

[8] = tested on: DIO1 (gene 1733); experiment: CCTE_GLTED_hDIO1: CCTE's human Deiodinase 1 (DIO1) Inhibition Assay, Great Lakes Toxicology and Ecology Division (GLTED) Lab (AID 2283987);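 also: isolated human DIO1 enzyme in a cell-free setup rather than cells; enzyme activity read as free iodide liberated from substrate via Sandell-Kolthoff colorimetry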
How it was run: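 Chemicals are tested on human DIO1 without cells for 3 h. Uninhibited enzyme frees iodide, which speeds cerium(IV) reduction by arsenic and is read by spectrophotometry.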

[9] = target: PGR (gene 5241) (UniProt P06401); experiment: TOX21_PR_LUC_Followup_Antagonist: Tox21 HEK293 Progesterone Receptor (PR) Antagonism Luciferase Follow-Up Assay (AID 2283938);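 also: curve fitted upward as signal gain over DMSO baseline despite antagonist label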
Sequence of PGR (gene 5241) (P06401 whole entry, looked up): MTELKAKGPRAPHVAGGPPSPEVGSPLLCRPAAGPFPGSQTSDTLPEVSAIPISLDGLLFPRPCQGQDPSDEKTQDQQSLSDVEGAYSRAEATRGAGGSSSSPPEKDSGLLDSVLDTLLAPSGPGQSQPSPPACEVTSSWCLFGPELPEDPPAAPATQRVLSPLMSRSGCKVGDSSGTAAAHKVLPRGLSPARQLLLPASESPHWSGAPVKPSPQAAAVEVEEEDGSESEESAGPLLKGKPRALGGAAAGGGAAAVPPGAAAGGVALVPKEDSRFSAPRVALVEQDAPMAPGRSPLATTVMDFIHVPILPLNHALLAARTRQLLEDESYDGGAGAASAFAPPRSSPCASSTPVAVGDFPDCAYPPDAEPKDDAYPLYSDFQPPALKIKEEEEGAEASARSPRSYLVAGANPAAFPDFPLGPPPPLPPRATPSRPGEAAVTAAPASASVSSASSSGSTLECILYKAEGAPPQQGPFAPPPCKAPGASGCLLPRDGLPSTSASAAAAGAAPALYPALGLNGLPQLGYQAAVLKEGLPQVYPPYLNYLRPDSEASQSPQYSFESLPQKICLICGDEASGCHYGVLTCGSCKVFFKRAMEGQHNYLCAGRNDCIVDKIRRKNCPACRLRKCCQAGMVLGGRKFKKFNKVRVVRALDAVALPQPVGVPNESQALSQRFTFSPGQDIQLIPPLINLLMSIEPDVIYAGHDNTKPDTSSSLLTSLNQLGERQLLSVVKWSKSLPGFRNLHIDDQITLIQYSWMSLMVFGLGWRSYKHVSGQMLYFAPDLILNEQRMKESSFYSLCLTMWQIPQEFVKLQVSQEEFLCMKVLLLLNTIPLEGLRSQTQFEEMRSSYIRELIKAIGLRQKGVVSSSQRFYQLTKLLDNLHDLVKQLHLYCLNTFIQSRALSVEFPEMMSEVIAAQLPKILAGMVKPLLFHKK
How it was run: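 Luciferase reporter in HEK293-PR-A-luc cells: 16 h compound treatment at 37C, ONE-Glo luminescence detection, DMSO as negative control and baseline.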

[10] = TOX21_PR_LUC_Followup_Antagonist_viability: Viability Assessment in the Tox21 HEK293 Progesterone Receptor (PR) Antagonism Luciferase Follow-Up Assay (AID 2283940)
How it was run: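 Read-out: CellTiter-Glo ATP luminescence, loss of signal taken as reduced viability. Cells: HEK293-PR-A-luc, 3,000/well, 5 h settling, then 16 h compound exposure at 37C, 0% CO2.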

[11] = TOX21_PR_LUC_Followup_Agonist_viability: Viability Assessment in the Tox21 HEK293 Progesterone Receptor (PR) Agonism Luciferase Follow-Up Assay (AID 2283941);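 also: loss of signal means cytotoxicity so actives lower viability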
How it was run: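 Cytotoxicity counter-screen: ATP content by CellTiter-Glo luminescence, loss of signal = reduced viability. HEK293-PR-A-luc, 3,000 cells/well, compound exposure 16 h, 37C.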

[12] = target: THRB (gene 7068) (UniProt P10828); experiment: TOX21_TRB_BLA_Agonist_Followup_ratio: Tox21 Thyroid Hormone Receptor beta Agonism Beta-lactamase (BLA) Follow-Up Assay, Ratio (AID 2283954)
How it was run: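 Agonist mode: compounds (11-point, triplicate) incubated 18 h with HEK293T cells carrying GAL4-DBD/human TRβ-LBD and UAS-β-lactamase. Blue/green (460/530 nm) FRET ratio read after 2 h CCF4-AM loading; CellTiter-Glo viability run in the same plates.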

## Nc1ccc(N)c2c1C(=O)c1ccccc1C2=O
[1]
  outcome: inactive
[2]
  outcome: inactive

## OCc1cccc(Oc2ccccc2)c1
[1]
  outcome: inactive

## Cc1cc(C)nc(NS(=O)(=O)c2ccc(N)cc2)n1
[3]
  outcome: inactive
[4]
  outcome: inactive
[5]
  outcome: inactive
[6]
  outcome: inactive
[7]
  outcome: inactive

## CCCCCCCCCCCCCCN(CCO)CCO
[8]
  AC50: 30.6 µM (active)

## N#Cc1ccc(CC(=O)c2cccc(C(F)(F)F)c2)cc1
[9]
  AC50: 32 µM (active)
[10]
  outcome: inactive
[11]
  outcome: inactive

## CCCCC(CC)COC(=O)c1ccc(O)cc1 (configuration not stated)
[8]
  AC50: 85.4 µM (active)

## CCOC(=O)[C@@H](C)Oc1ccc(Oc2nc3ccc(Cl)cc3o2)cc1
[1]
  outcome: inactive
[2]
  outcome: inactive

## OCCCCC(O)CO (configuration not stated)
[3]
  outcome: inactive
[4]
  outcome: inactive
[12]
  outcome: inactive
[5]
  outcome: inactive
[6]
  outcome: inactive

## CCc1cc(Cc2cc(CC)cc(C(C)(C)C)c2O)c(O)c(C(C)(C)C)c1
[1]
  AC50: 62.2 µM (active)
[2]
  AC50: 77.1 µM (active)

## N[C@@H](Cc1cc(I)c(Oc2cc(I)c(O)c(I)c2)c(I)c1)C(=O)O
[6]
  outcome: inactive
[7]
  outcome: inactive

## CC(=O)Nc1ccc(C(=O)CCl)cc1
[4]
  outcome: inactive
[5]
  outcome: inactive
[7]
  AC50: 69.1 µM (active)

## CCCCCCCCCCCCCC(=O)OCC(O)CO (configuration not stated)
[2]
  outcome: inactive

## CCCCCCCCSCCO
[1]
  AC50: 59 µM (active)
[2]
  outcome: inactive

## CC(C)CCCCCCc1ccc(OCCOCCO)cc1
[1]
  outcome: inactive

## BrCc1cccc(Oc2ccccc2)c1
[1]
  outcome: inactive
[2]
  outcome: inactive

## CC(C)CCCCCCCCCCCCCCC(=O)O
[8]
  AC50: 72.8 µM (active)

## C[C@H]1O[C@@H](O[C@H]2[C@@H](O)C[C@H](O[C@H]3[C@@H](O)C[C@H](O[C@H]4CC[C@@]5(C)[C@H](CC[C@@H]6[C@@H]5C[C@@H](O)[C@]5(C)[C@@H](C7=CC(=O)OC7)CC[C@]65O)C4)O[C@@H]3C)O[C@@H]2C)C[C@H](O)[C@@H]1O
[1]
  outcome: inactive

## O=Cc1ccccc1S(=O)(=O)O
[3]
  outcome: inactive
[4]
  outcome: inactive
[5]
  outcome: inactive
[6]
  outcome: inactive
[7]
  outcome: inactive

## CC(C=O)Cc1ccc(C(C)(C)C)cc1 (configuration not stated)
[1]
  outcome: inactive
[2]
  outcome: inactive
